GRK2 aptamer HTS: compounds blocking aptamer binding on GRK2 – biochemical, human GRK2, bead flow cytometry, HTS, primary screen | Beta-adrenergic receptor kinase 1 (Homo sapiens), P25098 | FAM-aptamer displacement from GRK2 | inhibition of aptamer binding, % at 10 µM | hit rate 0.59% among 330,000;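 active = inhibition of aptamer binding above 40%, roughly 3 SD of noise, on plates passing a quality check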;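 note: median bead fluorescence of bound FAM aptamer so fluorescent compounds give negative values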
HDAC3 inh: HDAC3 deacetylase inhibitors, primary screen, biochemical, fluorescence, cell-free homogeneous; inhibition, % at 8.3 µM; hit rate 0.15% among 320,000; recombinant HDAC3, fluorogenic peptide/trypsin coupled; in the data active = inhibition above about 26%, passing the limit was not always enough
LANA-H2A inh: blockers of LANA interaction with H2A/H2B – biochemical, FP readout, HTS, primary screen; AID 2629, 2010; cell-free LANA-H2A/H2B peptide, fluorescence polarization; Protein LANA1 (Human herpesvirus 8 type P (isolate GK18)), Q9QR71; hit rate 0.6% among 320,000; inhibition, % (concentration not given with the values); in the data active = inhibition mostly above about 10%, no sharp cut-off; inactive = mostly below about 6.7%
VLA-4 inh: inhibition in human VLA-4 binding assay, primary screen, VLA-4 allosteric modulator project, MLPCN library, flow cytometry, VLA-4 expressing cells; Integrin alpha-4 (Homo sapiens), P13612; ligand binding flow cytometry; inhibition, % (about 7 µM as worked out from the volumes in the protocol); hit rate 0.2% among 330,000; AID 2557, 2010
DSG3 Ab inh: inhibitors of pemphigus antibody binding to DSG3, primary screen, biochemical, bead-based, flow cytometry, scFv-GFP. binding (percent of control), % at 10 µM. hit rate 0.48% among 310,000. Desmoglein-3 (Homo sapiens), P32926. DSG3-coupled beads, scFv-anti-DSG3-GFP binding; hits give low values. AID 588358, 2011;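 active = binding more than 3 SD below its plate's average and above zero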;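 note: hits lower antibody fragment binding to DSG3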
PKD1 kinase inh: inhibitors of human PKD1 kinase, biochemical, fluorescence polarization. Serine/threonine-protein kinase D1 (Homo sapiens), Q15139. PKD1 kinase fluorescence polarization assay. inhibition, % (no concentration beside the values). hit rate 0.056% among 200,000. AID 797, 2007
Target sequence (Q15139 whole entry, looked up): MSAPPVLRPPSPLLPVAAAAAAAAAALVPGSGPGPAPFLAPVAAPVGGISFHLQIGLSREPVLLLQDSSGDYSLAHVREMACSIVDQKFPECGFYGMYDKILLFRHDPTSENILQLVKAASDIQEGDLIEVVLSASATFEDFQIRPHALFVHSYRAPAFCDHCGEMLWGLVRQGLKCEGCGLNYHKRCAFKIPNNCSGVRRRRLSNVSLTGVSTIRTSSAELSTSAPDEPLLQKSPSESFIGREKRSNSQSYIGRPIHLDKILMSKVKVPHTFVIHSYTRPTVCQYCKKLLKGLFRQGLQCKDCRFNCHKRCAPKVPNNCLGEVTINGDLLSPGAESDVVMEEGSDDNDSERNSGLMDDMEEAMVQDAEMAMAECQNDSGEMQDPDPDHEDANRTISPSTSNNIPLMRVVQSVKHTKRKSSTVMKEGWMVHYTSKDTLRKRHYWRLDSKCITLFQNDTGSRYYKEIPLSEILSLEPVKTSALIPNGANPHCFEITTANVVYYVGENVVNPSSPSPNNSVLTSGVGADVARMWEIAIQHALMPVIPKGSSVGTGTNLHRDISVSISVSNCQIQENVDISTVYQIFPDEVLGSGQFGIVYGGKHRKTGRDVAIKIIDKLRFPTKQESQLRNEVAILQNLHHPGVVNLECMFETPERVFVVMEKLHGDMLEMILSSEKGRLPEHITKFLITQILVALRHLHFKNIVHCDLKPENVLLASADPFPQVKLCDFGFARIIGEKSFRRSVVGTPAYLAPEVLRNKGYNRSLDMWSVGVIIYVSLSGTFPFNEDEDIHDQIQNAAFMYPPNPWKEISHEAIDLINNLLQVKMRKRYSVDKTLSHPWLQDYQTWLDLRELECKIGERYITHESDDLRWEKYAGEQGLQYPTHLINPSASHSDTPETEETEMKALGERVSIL
GRK2 inh confirm: GRK2 aptamer-displacing inhibitors, retest, confirmation, biochemical, cherry pick 1, bead flow cytometry | shares compounds with GRK2 aptamer HTS | bead-bound GRK2, FAM-aptamer displacement | aptamer displacement, % at 10 µM | hit rate 4% among 2,000 | AID 504451, 2011;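 active = aptamer displacement above 40%, near three times the noise of non-fluorescent compounds, on plates passing quality checks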;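 note: negative values mostly reflect intrinsic compound fluorescence rather than true enhancement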
FAM quench CP1: counter-screen for GRK2 aptamer inhibitors: fluorescent aptamer quenchers | 2,000 tested, under 10 active | shares compounds with GRK2 aptamer HTS | Carboxyfluorescein RNA aptamer on beads, flow cytometry quenching; hits give low values | fluorescence response (% of DMSO), % at 10 µM;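 active = compounds that quench the bead-bound fluorescent RNA probe, cutting fluorescence to under half of the solvent control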;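 note: counterscreen run without GRK2 so only probe quenching by compound is measured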
Active calls of the source: *; x = not tested or not shown. The list is not random: actives were taken first. Their share in the collection is about 1.8%. Cut-off read from the data, not from the text of the source, unless noted: active = inhibition above about 50%; inactive = the rest.

SMILES | GRK2 aptamer HTS | HDAC3 inh | LANA-H2A inh | VLA-4 inh | DSG3 Ab inh | PKD1 kinase inh | GRK2 inh confirm | FAM quench CP1
COC(=O)C1=C(CS(=O)(=O)c2ccccc2)NC(=O)NC1c1ccc(OC)c(OC)c1 (stereo unspecified) | 0.0 | -2.5 | -0.9 | 1.4 | 99.2 | x | x | x
COC(=O)c1c(NC(=O)CN2CCC3(O)CCCCC3C2c2cc(OC)ccc2OC)sc(C)c1C (stereo unspecified) | 0.0 | 9.6 | 9.6 | -5.9 | 102.9 | 11.4 | x | x
Cc1ccccc1C1c2[nH]c3ccccc3c2C[C@H]2C(=O)N(C3CCN(Cc4ccccc4)CC3)CC(=O)N12 (stereo partly specified) | 0.0 | 2.7 | -3.5 | 13.3 | 96.8 | x | -19.7 | 105.1
CCN1/C(=c2/s/c(=C3/C(=O)N(c4ccccc4)N=C3C)n(CC)c2=O)C=Cc2ccccc21 | 4.0 | -12.7 | -1.2 | -9.3 | 96.0 | x | x | x
Cc1ccc(S(=O)(=O)N2CCOCC2)cc1NC(=O)CN(C)CC(=O)Nc1cccc(F)c1 | x | x | x | x | 98.3 | x | x | x
CC(C)Sc1nc2c([nH]1)c(=N)ncn2Cc1ccccc1 | 81.0* | 5.5 | 0.8 | -2.8 | 91.1 | 0.2 | -0.3 | 97.4
CSc1sc(C(=O)NCC2CC2)c(-c2cccs2)c1C#N | 0.0 | 0.6 | -1.0 | -3.9 | 92.2 | x | x | x
O=C(Nc1cc([N+](=O)[O-])ccc1O)c1cccc(NC(=O)c2ccco2)c1 | 78.0* | 8.6 | -6.8 | -2.8 | 122.1 | x | 1.4 | 102.8
Cn1c(N)c(C(=O)COC(=O)CCCN2C(=O)c3ccccc3C2=O)c(=O)n(C)c1=O | 93.0* | -1.4 | 1.8 | 4.0 | 111.4 | -2.6 | 0.9 | 99.1
O=C(Cc1ccccc1)Nc1ccc2c(c1)C(=O)N(CC1CCCO1)C2=O (stereo unspecified) | 100.0* | -18.7 | -0.7 | 4.9 | 79.0 | 1.0 | -1.0 | 96.3
CCc1ccc(NC(=O)CSc2nc3ccccc3nc2N2CCCCC2)cc1 | 69.0* | -0.1 | 1.0 | 18.1 | 97.6 | x | -2.1 | 91.9
CCN1CCN(C(=O)c2cccc(OC3CCN(S(C)(=O)=O)CC3)c2)[C@@H](C)C1=O | 2.0 | 1.6 | 2.2 | 9.2 | 102.3 | x | x | x
COc1cccc(CN2CCNC(=O)C2CC(=O)NCCN2CCCCC2=O)c1 (stereo unspecified) | 0.0 | x | x | -7.3 | 99.6 | x | x | x
COc1ccc(C(=O)Nc2cccc(C(=O)NCc3ccco3)c2)cc1 | 0.0 | 1.1 | 3.7 | -3.4 | 104.6 | -1.6 | -1.5 | 96.0
COc1ccc(Nc2cc(C)c3ccc(O)cc3n2)cc1 | 0.0 | x | -2.5 | 22.6 | 95.2 | x | x | x
Cc1oc(-c2ccccc2Cl)nc1CSc1nc2c(c(=O)[nH]1)CCC2 | 56.0* | -2.0 | -7.4 | -7.6 | 93.2 | -5.9 | 7.0 | 98.5
COc1cc(CCCN2C(=O)C(=O)NC[C@@H]2Cc2ccc(O)cc2)cc(OC)c1OC | 0.0 | -0.3 | -2.3 | 1.8 | 98.3 | x | x | x
OCCc1ccccc1 | 20.0 | -2.2 | 4.6 | 46.3 | x | x | -1.6 | 98.9
Cc1ccc2[nH]c(C(=O)N3CCN(C=O)CC3)cc2c1 | 0.0 | 6.5 | 12.7 | 8.2 | 98.3 | x | x | x
CCN(Cc1ccccc1)C(=O)Cc1c[nH]c2ccccc12 | 0.0 | -0.8 | -5.9 | 1.1 | 93.4 | x | x | x
COc1ccc(-n2c(=O)[nH]cc(C(=O)Nc3ccc4c(c3)OCCO4)c2=O)cc1 | 3.0 | -7.5 | 4.2 | 7.1 | 99.5 | -0.4 | x | x
CC(C)C(C)NC(=O)CSc1ccc(S(=O)(=O)N2CCOCC2)cn1 (stereo unspecified) | 61.0* | x | x | 6.5 | 108.2 | x | 0.3 | 100.3
NS(=O)(=O)c1ccc(NC(=O)CN2CCN(S(=O)(=O)/C=C/c3ccccc3)CC2)cc1 | 54.0* | x | 1.0 | 4.4 | 96.7 | x | 6.2 | 101.1
Cc1cc(C(=O)CSc2nnc(N)s2)c(C)n1Cc1ccco1 | 0.0 | 6.8 | -1.5 | 15.7 | 97.2 | -1.9 | x | x
NC(=O)C1CCN(C(=O)c2ccc3nc(-c4ccccc4)c(-c4ccccc4)nc3c2)CC1 | 3.0 | -21.7 | -0.9 | 2.6 | 106.0 | x | x | x
SMILES | GRK2 aptamer HTS | HDAC3 inh | LANA-H2A inh | VLA-4 inh | DSG3 Ab inh | PKD1 kinase inh | GRK2 inh confirm | FAM quench CP1
O=C(Nc1ccccc1)OC1CCC2CC1CCC2OC(=O)Nc1ccccc1 (stereo unspecified) | 1.0 | 5.2 | 0.8 | 5.8 | 107.1 | -1.7 | x | x
COc1ccccc1CNC(=O)c1cccc(NC(=O)c2ccccc2)c1 | 1.0 | -6.0 | 0.1 | 2.2 | 100.1 | 0.4 | -2.0 | 94.6
O=C(CSc1nccc(=O)[nH]1)N1N=C2/C(=C/c3ccco3)CCCC2C1c1ccco1 (stereo unspecified) | 42.0* | 0.2 | 7.1 | 6.4 | 102.3 | 1.2 | 1.2 | 97.9
CSc1ccccc1C(=O)Nc1cccc(C)c1 | 97.0* | 3.4 | -3.3 | 1.6 | 96.2 | -6.7 | -0.4 | 93.8
COc1ccc(OCCN2CCOCC2)cc1 | 0.0 | 6.3 | 5.1 | 8.1 | 120.8 | x | x | x
CCN(c1ccc(C(=O)CSc2nnc(C3CC3)n2C2CC2)cc1)S(C)(=O)=O | 0.0 | 2.4 | -2.3 | -6.4 | 103.2 | x | x | x
COC(=O)c1cc(-c2cccc([N+](=O)[O-])c2)c2c(=O)n(C)c(=O)n(C)c2n1 | 79.0* | -6.9 | 17.7 | 2.9 | 107.5 | x | -1.0 | 103.5
O=C(NCCCN1CCc2ccccc2C1)C1CCN(S(=O)(=O)N2CCC3(CC2)OCCO3)CC1 | 0.0 | -0.7 | 5.1 | 15.7 | 98.6 | -9.9 | x | x
COc1ccc(N(CC(=O)NCc2ccco2)S(=O)(=O)c2ccc(C)cc2)cc1OC | 2.0 | -0.2 | 2.9 | 24.0 | 111.1 | x | x | x
CC(=O)c1cccc(Nc2ccc(-c3ccccc3F)nn2)c1 | 1.0 | 1.5 | 1.0 | 4.7 | 113.4 | 3.9 | 0.1 | 102.1
O=C(O)C1C2CCCCC2=C2CCCCC2C1C(=O)c1ccccc1 (stereo unspecified) | 0.0 | -5.9 | 7.7 | 3.4 | 99.4 | x | x | x
O=C1CCCc2ccccc2N1Cc1cccc(F)c1 | 0.0 | x | 1.4 | -9.2 | 95.9 | -0.9 | x | x
COC(=O)Nc1ccc(S(=O)(=O)N2CCN(c3ccc(F)cc3)CC2)cc1 | 50.0* | 5.8 | -1.6 | 8.2 | x | -6.6 | -0.4 | 96.5
Cc1sc2ncnc(NCCCO)c2c1C | 29.0 | 4.5 | 5.5 | 5.9 | 98.7 | -3.3 | -2.3 | 102.9
COc1ccc(N2CCN(CCCNC(=O)CCCn3c(=O)[nH]c4ccsc4c3=O)CC2)cc1 | 0.0 | 7.5 | -3.1 | -4.5 | x | -5.8 | x | x
